From ChEMBL document CHEMBL1961873, “Compounds: GSK PKIS; Assays: Nanosyn kinase panel” (2012)

Legend:
[1] = biological target: Platelet-derived growth factor receptor beta (Homo sapiens) (UniProt P09619); conditions: at 1 µM;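 further: each value is a mean percent inhibition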
[2] = biological target: Tyrosine-protein kinase FRK (Homo sapiens) (UniProt P42685); conditions: at 0.1 µM
[3] = biological target: Tyrosine-protein kinase FRK (Homo sapiens) (UniProt P42685); conditions: at 1 µM
[4] = biological target: Protein-tyrosine kinase 2-beta (Homo sapiens) (UniProt Q14289); conditions: at 0.1 µM
[5] = biological target: Protein-tyrosine kinase 2-beta (Homo sapiens) (UniProt Q14289); conditions: at 1 µM
[6] = biological target: Proto-oncogene tyrosine-protein kinase receptor Ret (Homo sapiens) (UniProt P07949); conditions: at 0.1 µM
[7] = biological target: Proto-oncogene tyrosine-protein kinase receptor Ret (Homo sapiens) (UniProt P07949); conditions: at 1 µM
[8] = test system: Proto-oncogene tyrosine-protein kinase receptor Ret (Homo sapiens), P07949 [V804L]; conditions: at 0.1 µM
[9] = test system: Proto-oncogene tyrosine-protein kinase receptor Ret (Homo sapiens), P07949 [V804L]; conditions: at 1 µM
[10] = test system: Proto-oncogene tyrosine-protein kinase receptor Ret (Homo sapiens), P07949 [Y791F]; conditions: at 0.1 µM
[11] = test system: Proto-oncogene tyrosine-protein kinase receptor Ret (Homo sapiens), P07949 [Y791F]; conditions: at 1 µM
[12] = biological target: Macrophage-stimulating protein receptor (Homo sapiens) (UniProt Q04912); conditions: at 0.1 µM
[13] = biological target: Macrophage-stimulating protein receptor (Homo sapiens) (UniProt Q04912); conditions: at 1 µM
[14] = biological target: Proto-oncogene tyrosine-protein kinase ROS (Homo sapiens) (UniProt P08922); conditions: at 0.1 µM
[15] = biological target: Proto-oncogene tyrosine-protein kinase ROS (Homo sapiens) (UniProt P08922); conditions: at 1 µM
[16] = biological target: Proto-oncogene tyrosine-protein kinase Src (Homo sapiens) (UniProt P12931); conditions: at 0.1 µM
[17] = biological target: Proto-oncogene tyrosine-protein kinase Src (Homo sapiens) (UniProt P12931); conditions: at 1 µM
[18] = biological target: Tyrosine-protein kinase Srms (Homo sapiens) (UniProt Q9H3Y6); conditions: at 0.1 µM
[19] = biological target: Tyrosine-protein kinase Srms (Homo sapiens) (UniProt Q9H3Y6); conditions: at 1 µM
[20] = biological target: Tyrosine-protein kinase SYK (Homo sapiens) (UniProt P43405); conditions: at 0.1 µM;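 further: reported percentages are mean inhibition values for SYK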

Sequence of Protein-tyrosine kinase 2-beta (Homo sapiens) (Q14289 whole entry, looked up): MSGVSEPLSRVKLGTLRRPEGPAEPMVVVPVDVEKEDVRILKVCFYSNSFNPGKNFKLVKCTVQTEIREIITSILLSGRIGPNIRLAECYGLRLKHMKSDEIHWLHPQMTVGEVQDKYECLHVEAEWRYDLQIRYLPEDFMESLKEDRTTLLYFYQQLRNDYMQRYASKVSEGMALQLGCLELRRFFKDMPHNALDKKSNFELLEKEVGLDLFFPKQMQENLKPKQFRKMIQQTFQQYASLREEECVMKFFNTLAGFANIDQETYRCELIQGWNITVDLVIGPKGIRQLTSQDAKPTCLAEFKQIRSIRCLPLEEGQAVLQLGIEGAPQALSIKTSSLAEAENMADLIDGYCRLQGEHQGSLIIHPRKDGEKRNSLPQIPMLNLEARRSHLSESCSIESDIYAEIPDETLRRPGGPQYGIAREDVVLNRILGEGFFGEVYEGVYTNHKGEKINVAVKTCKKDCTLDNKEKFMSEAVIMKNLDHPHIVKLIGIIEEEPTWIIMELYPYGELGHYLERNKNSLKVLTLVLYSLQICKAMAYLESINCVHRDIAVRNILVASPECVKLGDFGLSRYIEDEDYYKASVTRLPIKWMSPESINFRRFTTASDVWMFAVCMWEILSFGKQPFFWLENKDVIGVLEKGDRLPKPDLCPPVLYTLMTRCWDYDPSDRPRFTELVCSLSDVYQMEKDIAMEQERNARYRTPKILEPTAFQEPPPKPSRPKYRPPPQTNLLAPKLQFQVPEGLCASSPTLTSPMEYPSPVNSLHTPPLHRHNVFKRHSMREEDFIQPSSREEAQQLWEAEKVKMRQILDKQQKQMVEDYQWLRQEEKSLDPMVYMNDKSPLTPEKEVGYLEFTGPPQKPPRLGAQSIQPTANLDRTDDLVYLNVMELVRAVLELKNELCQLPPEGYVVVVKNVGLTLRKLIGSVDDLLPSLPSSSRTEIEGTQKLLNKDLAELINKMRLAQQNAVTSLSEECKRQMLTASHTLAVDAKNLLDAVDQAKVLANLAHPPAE
Sequence of Proto-oncogene tyrosine-protein kinase ROS (Homo sapiens) (P08922 whole entry): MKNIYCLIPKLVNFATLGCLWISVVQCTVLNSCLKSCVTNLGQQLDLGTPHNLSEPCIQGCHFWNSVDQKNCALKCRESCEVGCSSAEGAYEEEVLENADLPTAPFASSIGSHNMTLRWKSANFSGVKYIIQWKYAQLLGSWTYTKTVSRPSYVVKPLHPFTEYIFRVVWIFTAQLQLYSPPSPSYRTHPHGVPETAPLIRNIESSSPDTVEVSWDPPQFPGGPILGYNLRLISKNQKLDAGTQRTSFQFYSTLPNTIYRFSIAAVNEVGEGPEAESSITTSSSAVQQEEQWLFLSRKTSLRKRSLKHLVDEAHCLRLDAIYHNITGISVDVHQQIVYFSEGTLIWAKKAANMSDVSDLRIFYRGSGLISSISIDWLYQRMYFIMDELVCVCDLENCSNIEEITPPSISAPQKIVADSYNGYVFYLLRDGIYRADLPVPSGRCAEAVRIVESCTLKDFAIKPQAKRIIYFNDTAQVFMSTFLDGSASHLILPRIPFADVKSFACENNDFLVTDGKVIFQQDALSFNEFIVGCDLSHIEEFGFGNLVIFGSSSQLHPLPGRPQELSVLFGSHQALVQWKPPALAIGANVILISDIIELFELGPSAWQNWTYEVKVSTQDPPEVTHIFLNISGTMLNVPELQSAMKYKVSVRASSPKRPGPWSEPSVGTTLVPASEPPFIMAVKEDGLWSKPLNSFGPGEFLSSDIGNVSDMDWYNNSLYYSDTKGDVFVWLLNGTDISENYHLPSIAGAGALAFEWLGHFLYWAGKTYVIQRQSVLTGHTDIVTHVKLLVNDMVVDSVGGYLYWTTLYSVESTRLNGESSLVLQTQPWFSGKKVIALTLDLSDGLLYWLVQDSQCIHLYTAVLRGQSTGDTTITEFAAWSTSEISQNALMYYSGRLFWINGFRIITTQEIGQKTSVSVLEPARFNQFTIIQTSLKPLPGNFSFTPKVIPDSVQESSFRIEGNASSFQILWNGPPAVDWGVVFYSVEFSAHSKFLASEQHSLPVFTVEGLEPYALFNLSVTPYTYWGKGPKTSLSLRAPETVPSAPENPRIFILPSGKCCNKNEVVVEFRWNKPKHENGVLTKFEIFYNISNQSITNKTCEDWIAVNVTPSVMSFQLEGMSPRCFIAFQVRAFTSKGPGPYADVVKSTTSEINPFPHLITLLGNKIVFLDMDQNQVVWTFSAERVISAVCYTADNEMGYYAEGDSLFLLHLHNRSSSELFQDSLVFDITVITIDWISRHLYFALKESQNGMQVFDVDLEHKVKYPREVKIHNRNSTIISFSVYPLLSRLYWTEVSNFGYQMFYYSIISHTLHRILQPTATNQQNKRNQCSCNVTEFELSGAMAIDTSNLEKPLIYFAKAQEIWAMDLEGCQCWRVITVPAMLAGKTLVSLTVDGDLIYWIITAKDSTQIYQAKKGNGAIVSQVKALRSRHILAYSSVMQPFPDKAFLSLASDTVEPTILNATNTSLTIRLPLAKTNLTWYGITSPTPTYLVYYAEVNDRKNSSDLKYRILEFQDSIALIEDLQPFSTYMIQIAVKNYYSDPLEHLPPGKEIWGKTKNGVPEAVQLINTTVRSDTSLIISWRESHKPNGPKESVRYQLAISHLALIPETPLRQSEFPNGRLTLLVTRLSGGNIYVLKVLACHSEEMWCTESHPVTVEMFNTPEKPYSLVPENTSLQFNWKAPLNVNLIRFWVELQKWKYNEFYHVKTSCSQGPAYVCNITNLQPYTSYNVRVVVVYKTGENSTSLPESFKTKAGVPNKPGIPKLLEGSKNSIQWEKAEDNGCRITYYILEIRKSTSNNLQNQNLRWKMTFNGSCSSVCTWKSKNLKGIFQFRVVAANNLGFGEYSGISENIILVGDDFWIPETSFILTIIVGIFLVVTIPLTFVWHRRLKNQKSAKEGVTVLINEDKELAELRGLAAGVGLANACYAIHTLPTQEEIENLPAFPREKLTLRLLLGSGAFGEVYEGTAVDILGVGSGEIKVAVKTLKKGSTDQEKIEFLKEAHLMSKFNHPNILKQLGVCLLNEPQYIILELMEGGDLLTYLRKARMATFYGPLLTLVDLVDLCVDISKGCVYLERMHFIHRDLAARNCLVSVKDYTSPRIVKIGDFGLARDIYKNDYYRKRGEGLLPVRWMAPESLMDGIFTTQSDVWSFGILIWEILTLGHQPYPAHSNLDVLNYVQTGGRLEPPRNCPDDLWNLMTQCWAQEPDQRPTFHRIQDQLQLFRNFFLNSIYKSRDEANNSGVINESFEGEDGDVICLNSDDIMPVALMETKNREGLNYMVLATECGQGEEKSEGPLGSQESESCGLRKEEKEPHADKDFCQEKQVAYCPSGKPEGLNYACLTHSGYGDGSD
Sequence of Tyrosine-protein kinase FRK (Homo sapiens) (P42685 whole entry): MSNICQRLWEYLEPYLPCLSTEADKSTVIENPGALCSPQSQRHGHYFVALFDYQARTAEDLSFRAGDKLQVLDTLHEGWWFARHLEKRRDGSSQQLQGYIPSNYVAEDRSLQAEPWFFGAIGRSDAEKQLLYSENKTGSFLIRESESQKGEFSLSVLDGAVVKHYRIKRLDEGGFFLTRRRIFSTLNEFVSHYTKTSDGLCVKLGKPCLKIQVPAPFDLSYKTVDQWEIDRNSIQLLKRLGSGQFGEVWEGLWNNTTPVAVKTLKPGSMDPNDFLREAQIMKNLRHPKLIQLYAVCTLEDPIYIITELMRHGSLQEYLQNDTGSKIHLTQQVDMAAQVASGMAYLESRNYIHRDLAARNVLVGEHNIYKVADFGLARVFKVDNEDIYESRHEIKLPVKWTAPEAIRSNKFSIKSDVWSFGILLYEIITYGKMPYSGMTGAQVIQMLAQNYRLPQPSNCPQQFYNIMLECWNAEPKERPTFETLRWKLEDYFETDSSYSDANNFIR
Sequence of Proto-oncogene tyrosine-protein kinase receptor Ret (Homo sapiens) (P07949 whole entry): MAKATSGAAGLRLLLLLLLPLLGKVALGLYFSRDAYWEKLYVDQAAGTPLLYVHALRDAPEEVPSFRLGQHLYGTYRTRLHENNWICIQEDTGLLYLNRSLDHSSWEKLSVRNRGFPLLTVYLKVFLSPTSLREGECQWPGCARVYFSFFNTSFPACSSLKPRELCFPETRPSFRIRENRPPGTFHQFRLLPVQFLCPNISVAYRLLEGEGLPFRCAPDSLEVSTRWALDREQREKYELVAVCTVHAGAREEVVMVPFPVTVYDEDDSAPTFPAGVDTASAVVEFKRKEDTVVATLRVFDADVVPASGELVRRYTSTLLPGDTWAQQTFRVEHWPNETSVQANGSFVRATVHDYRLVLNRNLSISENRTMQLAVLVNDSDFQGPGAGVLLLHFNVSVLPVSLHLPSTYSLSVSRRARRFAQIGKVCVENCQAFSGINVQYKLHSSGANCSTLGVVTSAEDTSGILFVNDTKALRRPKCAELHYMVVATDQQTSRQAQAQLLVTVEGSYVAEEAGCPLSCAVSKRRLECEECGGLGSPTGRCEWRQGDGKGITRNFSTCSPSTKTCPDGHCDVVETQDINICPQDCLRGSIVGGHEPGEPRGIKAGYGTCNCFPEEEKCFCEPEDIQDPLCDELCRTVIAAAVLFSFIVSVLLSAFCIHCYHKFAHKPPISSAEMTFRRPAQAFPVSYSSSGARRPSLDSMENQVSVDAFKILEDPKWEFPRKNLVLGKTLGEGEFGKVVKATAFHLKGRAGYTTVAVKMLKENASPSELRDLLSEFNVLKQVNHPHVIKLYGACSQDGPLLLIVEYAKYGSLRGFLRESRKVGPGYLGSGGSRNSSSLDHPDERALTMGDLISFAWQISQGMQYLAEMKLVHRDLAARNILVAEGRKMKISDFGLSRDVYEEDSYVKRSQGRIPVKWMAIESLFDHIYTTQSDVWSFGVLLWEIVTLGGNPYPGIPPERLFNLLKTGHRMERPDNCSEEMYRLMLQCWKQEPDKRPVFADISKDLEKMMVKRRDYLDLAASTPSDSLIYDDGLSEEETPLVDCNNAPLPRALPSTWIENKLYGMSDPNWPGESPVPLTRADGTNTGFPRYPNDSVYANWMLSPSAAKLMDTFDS
Sequence of Proto-oncogene tyrosine-protein kinase receptor Ret (Homo sapiens), P07949 [V804L] (P07949 whole entry V804L): as the sequence (P07949 whole entry) above, with V804L counted along it
Sequence of Proto-oncogene tyrosine-protein kinase receptor Ret (Homo sapiens), P07949 [Y791F] (P07949 whole entry Y791F): as the sequence (P07949 whole entry) above, with Y791F counted along it

Row | SMILES | inhibition [1] [%] | inhibition [2] [%] | inhibition [3] [%] | inhibition [4] [%] | inhibition [5] [%] | inhibition [6] [%] | inhibition [7] [%] | inhibition [8] [%] | inhibition [9] [%] | inhibition [10] [%] | inhibition [11] [%] | inhibition [12] [%] | inhibition [13] [%] | inhibition [14] [%] | inhibition [15] [%] | inhibition [16] [%] | inhibition [17] [%] | inhibition [18] [%] | inhibition [19] [%] | inhibition [20] [%]
1 | Nc1nc(-c2ccccn2)c(-c2ccc3ncccc3n2)s1 | 7.71 | 2.13 | 1.57 | 8.82 | 12.2 | 1.19 | 4.76 | 1.3 | 5.95 | 2.3 | 10.2 | 3.66 | 6.53 | 2.94 | 4.03 | 0.7 | 7.78 | -0.44 | -2.72 | -1.33
2 | COc1ccc(-c2ccncc2)cc1C(N)=O | 11.4 | 4.92 | 5.68 | 5.98 | 11.3 | 3.52 | 6.29 | 2.72 | 9.41 | 4.39 | 6.78 | 9.12 | 1.15 | 5.72 | 17.5 | 11.3 | 12.4 | -0.54 | -5.88 | -1.18
3 | CCN1CCC(CC(=O)Nc2n[nH]c3nc(-c4cccs4)c(Br)cc23)CC1 | 14.4 | -1.17 | -0.21 | -9.91 | – | 1.65 | 3.8 | 0.08 | -2.04 | -1.87 | -0.99 | 0.5 | 6.29 | -0.25 | -0.04 | 15.4 | -4.33 | -1.72 | -0.34 | -1.06
4 | NC(=O)c1ccc(-c2nc(-c3ccccn3)c(-c3ccc4c(c3)OCO4)[nH]2)cc1 | 7.47 | 0.98 | -0.16 | 1.97 | 6.61 | 6.29 | 8.97 | 4.67 | 5.88 | 6.95 | 13.7 | -0.12 | -1.49 | 2.07 | 2.89 | 3.87 | 4.86 | 2.17 | 1.98 | 0.63
5 | CS(=O)(=O)CCNCc1ccc(-c2ccc3ncnc(Nc4ccc(OCc5cccc(F)c5)c(C(F)(F)F)c4)c3c2)o1 | 1.85 | 2.17 | 3.48 | 9.54 | 10.4 | 6.1 | 3.78 | 1.9 | 4.58 | 2.66 | 3.86 | 3.73 | 5 | 6.01 | 4.01 | -1.31 | 8.28 | -1.21 | -1.42 | -6.45
6 | Nc1nc(-c2ccc3c(c2)C(=Cc2cc(Br)c(O)c(Br)c2)C(=O)N3)cs1 | 7.52 | 0.6 | 3.29 | -1.15 | 6.43 | 7.13 | 12.3 | 1.75 | 9.79 | 3.97 | 7.25 | -0.43 | 2.87 | 2.9 | 7.73 | 0.53 | -0.25 | 9.94 | 53 | 1.06
7 | COc1cc2c(cc1Nc1nc(N3CCc4ccccc43)c3cc[nH]c3n1)N(C(=O)CN(C)C)CC2 | 3.27 | 0.34 | 0.69 | 59.7 | 90 | 3.49 | 9.16 | 0.54 | 4.92 | 1.4 | 8.94 | -4.18 | 4.66 | 70.2 | 79.2 | 1.56 | 8.12 | 0.05 | -1.29 | 0.91
8 | CS(=O)(=O)CCNCc1ccc(-c2ccc3ncnc(Nc4ccc(OCc5ccccc5)c(Cl)c4)c3c2)o1 | 5.7 | 0.96 | 2.22 | 5.42 | 5.81 | 4.78 | 9.58 | 9.04 | 12.4 | 10.2 | 12.1 | 3.3 | 5.38 | 3.99 | 4.36 | 0.6 | 3.9 | -0.03 | -0.79 | 1.87
9 | CNC(=O)c1cncc(/C=C/c2c(Cl)cccc2Cl)c1 | 17.8 | 3.04 | 11 | 4.56 | 7.83 | 3.32 | 12.3 | 3.35 | 10.2 | 14.7 | 14.9 | 6.34 | -0.69 | 11.1 | 11.8 | 14.3 | 47.2 | 1.5 | 8.71 | 1.45
10 | Cc1ccc(C(=O)NC2CCCCC2)cc1-c1ccc(C(=O)NCC2CC2)cc1 | 9.04 | 0.19 | 0.68 | 3.32 | 9.58 | 5.5 | 7.84 | 5.44 | 4.79 | 10.8 | 23 | -5.44 | 3.46 | 6.22 | 7.1 | 0.23 | 4.58 | 2.6 | 0.74 | -0.6
11 | Cc1ccc(NC(=O)c2ccnc(N3CCCC3)c2)cc1-c1ccc(C(=O)NCC2CC2)cc1 | 13.4 | 2.28 | 2.38 | 12.2 | 9.43 | 6.99 | 9.44 | 8.29 | 9.54 | 10.7 | 11.4 | 8.6 | 6.95 | 6.76 | 12 | 4.44 | 9.16 | -3.02 | -4.02 | -0.79
12 | Cc1cc(O)cc(C)c1/C=C/c1cncc(-c2nn[nH]n2)c1 | 49.5 | 6.95 | 33.8 | 12.8 | 12.1 | 1.14 | 9.47 | 8.88 | 9.42 | 3.32 | 14.4 | 3.43 | 8.76 | 6.66 | 11.7 | 11.4 | 69.4 | 9.68 | 48.1 | -3.2
13 | NC(=O)c1cccc(Nc2nccc(Nc3cccc4[nH]ncc34)n2)c1 | 84 | 61.6 | 93.9 | 9.7 | 65.5 | 37.8 | 82.1 | 5.88 | 39.4 | 46 | 79.7 | 1.43 | 4.78 | 21.8 | 66 | 86.3 | 94.9 | 8.24 | 41.9 | -5.51
14 | CCn1c(-c2nonc2N)nc2c(C#CC(C)(C)O)nc(OC[C@@H](N)c3ccccc3)cc21 | 50.8 | 1.13 | 1.5 | -0.92 | 9.22 | 7.49 | 41.1 | 2.03 | 14.4 | 10.7 | 47.4 | 11.5 | 6.11 | 2.07 | 11.2 | 2.45 | 0.1 | 1.94 | 5.92 | -1.58
